The values below come from PubChem BioAssay AID687036 (The Scripps Research Institute Molecular Screening Center, 2013).

The campaign covered roughly 3,300 compounds. About 1,400 (42%) were called active. So high a share suggests a set chosen from earlier hits. A selection follows. Values without a mark were called inactive.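 Rule for the calls: active = mean inhibition across replicates above the hit cutoff derived for the earlier primary screen (cut at about 22% in these data); inactive = the rest.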

The target in the test is Protein arginine N-methyltransferase 1 (Homo sapiens) (UniProt Q99873). The test can be described thus: PRMT1 methyltransferase inhibitors, confirmation, biochemical, fluorescence polarization, triplicate (AID 687036). The note with it: recombinant His-PRMT1, activity-based probe fluorescence polarization; at 2.79 µM; active compounds read high.
Chain of Protein arginine N-methyltransferase 1 (Homo sapiens) (Q99873 whole entry, looked up): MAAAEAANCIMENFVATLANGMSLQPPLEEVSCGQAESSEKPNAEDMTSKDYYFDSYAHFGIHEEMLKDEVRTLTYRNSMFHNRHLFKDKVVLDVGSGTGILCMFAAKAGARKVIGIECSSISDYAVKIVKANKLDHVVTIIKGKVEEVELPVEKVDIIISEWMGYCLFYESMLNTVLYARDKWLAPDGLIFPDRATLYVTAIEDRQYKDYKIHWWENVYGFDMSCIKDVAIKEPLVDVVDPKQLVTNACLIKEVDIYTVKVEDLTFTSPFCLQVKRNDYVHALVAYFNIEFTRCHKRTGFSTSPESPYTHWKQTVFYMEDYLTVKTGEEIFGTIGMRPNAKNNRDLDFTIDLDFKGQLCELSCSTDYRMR
Turning to `c1ccc(CN2CCC(N=C3NN=C(c4ccc5c(c4)OCCO5)CS3)CC2)cc1`, the inhibition is 27.8% (active).
Then `N#CC1(Nc2ccc3c4c(cccc24)CC3)CCCCC1`, with 10.2%; and `FC(F)(F)c1nc2ccccc2nc1N/N=C/c1ccc(Cl)cc1`, with -0.64%.
For `Cc1ccc(SC(CC(=O)c2ccc(C(C)(C)C)cc2)C(=O)O)cc1` (stereo not given), the inhibition is 80.3% (active).
Under `CC(=O)N1C(=O)/C(=C2\SC(=S)N(NC(=O)c3ccc(O)cc3)C2=O)c2ccccc21` stands 1.92%; under `COc1cccc2c1C(=O)c1c(O)c3c(c(O)c1C2=O)CC(O)(C(C)=NNC(=O)c1ccc(Cl)c(Cl)c1)CC3OC1CC(N)C(O)C(C)O1` (stereo not given), 159% (active).
Under `O=C(CN1C(=O)S/C(=C\c2ccccc2F)C1=O)NCCCn1ccnc1` stands -3.11%.
`NC(=O)C1(N2CCCCC2)CCN(C2CC(=O)N(Cc3ccc(N4CCCC4=O)cc3)C2=O)CC1` (stereo not given): the inhibition is 2.57%.
Under `CC(=NNC(=S)N1CCCCCC1)c1ccccn1` stands 5.21%; under `O=C(O)/C=C/C(=O)NNc1ccc([N+](=O)[O-])cc1`, 12.7%.
Then `COc1ccc(NC(=O)c2ccc(C#CC(C)(C)O)cc2)cc1`, with 3.21%; and `Cc1nnc(SCC2=C(C(=O)O)N3C(=O)C(NC(=O)Cn4nc(C)c(Cl)c4C)C3SC2)s1` (stereo not given), with 6.51%; and `COc1cc(NC(=S)N2CCCC(C)C2)c(OC)cc1Cl` (stereo not given), with 44.5% (active).
Under `CCc1n[nH]c(=S)n1/N=C/c1c[nH]c2ccc(Br)cc12` stands 18%.
On to `CCOC(=O)N1CCN(C(c2cccnc2)c2ccc3cccnc3c2O)CC1` (stereo not given), for which the inhibition is 82.2% (active).
Then `S=c1[nH]nc2c3c4c(sc3ncn12)CCCC4`, with 17.1%.
Take `Cc1cccc(NC(=O)CSC(N)=O)c1C`: the inhibition was 96.6% (active).
Then `COc1ccccc1C(=O)NN1C(=O)C2C3C=CC(O3)C2C1=O` (stereo not given), with 8.23%.
Under `COc1ccccc1-n1c(SCC(=O)Nc2ccc(Cl)cc2)nc(O)c(Cc2ccccc2)c1=O` stands 18.7%.
Under `O=S(=O)(O)c1cc2onnc2c2ccccc12` stands 53.5% (active); under `Cc1ccc(-n2nc(-c3ccco3)cc2C(=O)NCc2cccnc2)cc1`, 19.5%; under `COc1ccc(NC(=O)CSc2nc(SC)ns2)c(OC)c1`, 30.5% (active).
For the molecule `Clc1ccccc1CSc1nnc(-c2ccco2)c(-c2ccco2)n1`, the inhibition is 65.4% (active).
Then `Cc1cccc2cc3c(N)c(C(=O)N4CCCc5ccccc54)sc3nc12`, with -2.12%; and `Cc1cc2c(c(=O)n1Cc1ccco1)C(c1ccccc1)C(C#N)=C(N)O2` (stereo not given), with 6.2%.
As to `CN(C)c1ccc(Nc2c3c4c(cccc4n(C)c2=O)C(=O)c2ccccc2-3)cc1`, the inhibition is 1.6%.
Then `COC(=O)c1ccccc1SC1CC(=O)N(c2cccc(C)c2)C1=O` (stereo not given), with 23.1% (active); and `Cc1cc(C)c(S(=O)(=O)NN=C2c3ccccc3[C@H]3Cc4csc[n+]4[C@@H]23)c(C)c1`, with 13.2%.
Then `COC(=O)C[n+]1cccc2ccccc21`, with 32.6% (active); and `COc1ccc(C2CC(c3cccs3)=Nc3ccccc3S2)cc1OC` (stereo not given), with 48.6% (active); and `COCCNC(=S)Nc1cc(S(=O)(=O)N2CCOCC2)ccc1N1CCCCC1`, with 4.34%.
Under `Oc1ccc2ccc3cccc[n+]3c2c1` stands 155% (active).
For the molecule `Cc1nc2ccc(S(=O)(=O)NCC(=O)O)cc2s1`, the inhibition was 22.9% (active).
Then `NC(=O)c1c(Nc2nc3c(F)cccc3s2)sc2c1CCCC2`, with -3.26%; and `OCCN1CCN(C(=S)c2ccc(-c3ccccc3)cc2)CC1`, with 61.8% (active); and `CC(=O)NC1=NC(=O)CS1`, with 15.3%.
Then `CCOC(=O)c1cc2n(c1N)-c1ccccc1C2=O`, with 116% (active); and `CCOC(=O)N1C(=O)C[C@](Sc2ccc(C)cc2)(C(=O)OC)[C@H]1c1ccccc1`, with 60.5% (active); and `COc1ccc(NC(=O)CN(C)C(=O)c2cc(-c3ccc(C)o3)nc3ccccc23)cc1`, with 13.6%.
`Cc1cc(NC(=O)C(C)SCC(=O)Nc2cccc(S(=O)(=O)N3CCCCCC3)c2)no1` (stereo not given): the inhibition is -0.11%.
Then `O=C(O)c1ccccc1CSc1nc2ccccc2s1`, with 33.2% (active).
As to `O=C(CN1CCN(c2ccc(O)cc2)CC1)NC1CCCc2ccccc21` (stereo not given), the inhibition was -0.09%.
Then `CC(=O)N1CCN(C(=O)c2cc(-c3ccc(C)o3)nc3ccccc23)CC1`, with 13%; and `COc1ccc(N2C(=O)CC(Sc3n[nH]c(-c4ccc(C)cc4)n3)C2=O)cc1` (stereo not given), with 59% (active).
Under `CCC(c1nnnn1Cc1ccco1)N(Cc1cc2cc(OC)ccc2[nH]c1=O)C1CCCCC1` (stereo not given) stands 18%; under `Cc1cc(C)cc(C(=O)NC2C(=O)N3C(C(=O)O)=C(CSc4nnc(C)s4)CSC23)c1` (stereo not given), 15.9%; under `C=CCn1c(=S)[nH]c2scc(-c3ccco3)c2c1=O`, 56.8% (active).
Then `COc1ccnc(NC(=S)N2CCN(c3ncc(C(F)(F)F)cc3Cl)CC2)c1`, with 4.89%; and `Cc1ccccc1CN1C[C@@H]2C[C@@H](c3cn(C)nc3-c3ccccc3)N3CCC[C@@]23C1=O`, with 5.9%; and `O=C(Cc1ccc(-c2ccccc2)cc1)NC(c1ccccc1)c1ccccc1`, with 3.32%.
Take `COC(=O)c1ccc(NCc2cc(O)ccc2O)cc1`: the inhibition was 22.6% (active).
Consider `CCN(CC)CCCC(C)n1c2nc(=O)[nH]c(=O)c-2nc2cc(Cl)ccc21` (stereo not given), for which the inhibition was 153% (active).
Then `Cc1ccc(CNC(=O)CCS(=O)(=O)c2ccc3c(c2)CC(C)N3C(=O)C2CC2)o1` (stereo not given), with 5.73%.
Then `Cc1ccc(Cc2cnc(N)s2)o1`, with -3.79%.
Under `O=C(O)c1ccc(/C=C2\SC(=S)N(NC(=O)c3ccc(Br)cc3)C2=O)cc1` stands 2.94%; under `Cc1cc2nc3c(=O)[nH]c(=O)nc-3n(C[C@H](O)[C@H](O)[C@H](O)CO)c2cc1C`, 146% (active); under `CC(=O)Nc1cc(-c2ccccc2N(C)C)cn2c(-c3ccc(F)c(Cl)c3)cnc12`, 1.55%.
On to `O=c1ccc2c(-c3ccccc3S(=O)(=O)O)c3ccc(O)c(O)c3oc-2c1O`, for which the inhibition was 66.2% (active).
On to `Cc1ccc(-c2nn(-c3ccccc3)cc2CN(Cc2ccccc2)C(=O)CCC(=O)O)o1`, for which the inhibition is 21.8% (active).
Then `Cc1ccccc1-n1c(SCC(=O)Nc2cccc3ccccc23)nc(O)cc1=O`, with 2.26%.
Then `Clc1cccc(-c2nc3nc4ccccc4nc3n2Cc2ccco2)c1`, with 19.7%.
Then `CCCCOC(=O)CNc1nnc(SCC(=O)OCC)[nH]c1=O`, with 72.3% (active).
Regarding `N#Cc1ccccc1S(=O)(=O)N1CCN(Cc2c(O)ccc3ccccc23)CC1`, the inhibition is 33.1% (active).
Under `CC(C(=O)Nc1ccc(O)c(C(=O)O)c1)N1C(=O)/C(=C/c2cccs2)SC1=S` (stereo not given) stands 12%; under `c1ccc(C(=NNc2nc3ccccc3s2)c2ccccn2)cc1`, 22.1% (active).
Under `Fc1ccc(COc2cccc(-c3n[nH]c(=S)o3)c2)cc1` stands 14.3%; under `O=C1C=CC(=O)N1c1ccc(N2CCCCC2)cc1`, 82.8% (active); under `S=c1ccc2ccccc2[nH]1`, 10.8%.
Then `N#CC1=C(N)Oc2[nH]c(=S)[nH]c(=O)c2C12C(=O)Nc1ccccc12` (stereo not given), with 66.4% (active); and `CC(=O)Nc1ccc(C(=O)Nc2nc(-c3cc(C)n(Cc4ccccc4)c3C)cs2)cc1`, with 5.86%.
As for `NS(=O)(=O)c1ccc(NC(=O)COC(=O)c2c3c(nc4ccccc24)/C(=C\c2ccc4c(c2)OCO4)CCC3)cc1`, the inhibition is 0.89%.
As for `O=S(=O)(c1ccc(Sc2nnc3ccccn23)nc1)N1CCOCC1`, the inhibition was -3.1%.
Under `Brc1ccccc1C1Nc2cccc3cccc(c23)N1` stands 29.4% (active); under `S=c1[nH]nc(-c2ccco2)n1/N=C/c1ccc(Br)s1`, 13.1%.
Under `COC(=O)/C=C\C(=O)Nc1cccc([N+](=O)[O-])c1` stands 87.6% (active).
Then `Cc1cc2nc(-c3ccco3)c(Cc3cccc(F)c3)n2c(C)c1Br`, with 20.8%; and `O=C(Nc1nc(-c2ccco2)c(-c2ccco2)s1)c1ccco1`, with 30.4% (active); and `CN(C)C(=S)N=c1ssc(=S)n1Cc1ccco1`, with 15.6%.
As for `Cc1cc(C(=O)NN=C/C=C/c2ccco2)n[nH]1`, the inhibition was 0.98%.
Then `CCN1/C(=C/C(=S)Nc2ccccc2)Sc2ccccc21`, with 24.8% (active).
Under `Cc1cc(C)c(/C=C2\C(=O)Nc3ccccc32)[nH]1` stands 77.3% (active); under `COc1ccc(Nc2nc(-c3cccnc3)nc3ccccc23)cn1`, 11.2%.
Under `Cc1ccc(NC(=O)Cn2sc3ccccc3c2=O)cc1` stands 82.3% (active); under `COc1ccc(NC2=CC(=S)NC(C)(C)C2)cc1`, -3.18%.
With `O=C(O)CCn1c(O)c(C=C2N=c3ccccc3=N2)sc1=S`, the inhibition is -5.43%.
In the case of `O=C(Nc1cccc(F)c1)c1cc(-c2ccco2)nc2ccccc12`, the inhibition was 3.51%.
Then `COc1ccc(-c2cc3c(c4c2ccn4C)C2CCC3C2)cn1` (stereo not given), with -5.46%; and `Cc1ccc(/C=C/C(=O)Nc2ccc([N+](=O)[O-])c(NC(=O)/C=C/c3ccc(C)o3)c2)o1`, with 60.6% (active); and `Cc1ccc(NC(=O)c2cc(-c3ccc(C)o3)nc3ccccc23)nc1`, with 10.3%.
Then `Cc1cccc(N2CCN(C(=O)/C=C/c3ccco3)CC2)c1C`, with 7.17%.
Then `CC(=O)N1CC(C)c2scc(C)[n+]2-c2ccccc21` (stereo not given), with 50.9% (active); and `CCC(c1nnnn1Cc1ccco1)N(CCc1ccccc1)Cc1cc2ccc(OC)cc2[nH]c1=O` (stereo not given), with 5.74%.
In the case of `O=C(CC1N=C2c3ccccc3N=C(SCc3ccccc3Cl)N2C1=O)NCc1ccco1` (stereo not given), the inhibition was 5.28%.
Under `CCOC(=O)c1ccc(N2C(=O)CC(N3CCC(C(=O)OCC)CC3)C2=O)cc1` (stereo not given) stands 1.87%.
Then `COc1cc(C(=S)NCc2ccccc2)cc(Br)c1O`, with 19.8%.
